Assay outcomes: PubChem BioAssay, several laboratories
Hits are enriched below; roughly 3.3% of the tested compounds scored in any of these assays.
MBD2 inh – inhibitors of MBD2 binding to methylated DNA, primary screen, biochemical, TR-FRET, DNA-binding domain, human. 370,000 compounds, 0.31% hits. inhibition, % at 4.4 µM. MBD2 binding to methylated oligonucleotide. Methyl-CpG-binding domain protein 2 (Homo sapiens), Q9UBB5; in the data active = inhibition above about 13%
PfM18AAP inh – PfM18AAP inhibitors, malaria aminopeptidase, primary screen, biochemical, QFRET, recombinant enzyme; H-Glu-NHMec fluorogenic cleavage; inhibition, % at 7.35 µM; 290,000 compounds, 1.2% hits;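 active = inhibition above the campaign mean inhibition over all tested compounds plus 3 SD, cut at about 28% in these data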
UHRF1 binding – UHRF1 methylated DNA binding inhibitors, primary screen, counter-screen for MBD2 inhibitor project, biochemical, TR-FRET, human UHRF1, single concentration; E3 ubiquitin-protein ligase UHRF1 (Homo sapiens), Q96T88; UHRF1 binding to methylated oligo; inhibition, % at 4.4 µM; 370,000 compounds, 0.75% hits; AID 687016, 2013; in the data active = inhibition above about 21%;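 note: UHRF1 SRA domain binding a hemimethylated CpG hairpin DNA probe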
PfG6PD inh – PfG6PD enzyme inhibitors, primary screen, biochemical, fluorescence intensity, uHTS. 350,000 compounds, 0.78% hits. inhibition, % at 20 µM. glucose-6-phosphate dehydrogenase-6-phosphogluconolactonase (Plasmodium falciparum 3D7). PfGluPho enzyme, NADPH resazurin-diaphorase fluorescence;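 active = inhibition reaching at least a set limit at 20 µM in the primary screen, cut at about 59% in these data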
PRMT1 inh – PRMT1 methyltransferase inhibitors, primary screen, biochemical, fluorescence polarization. Protein arginine N-methyltransferase 1 (Homo sapiens), Q99873. recombinant PRMT1, activity-based probe fluorescence polarization. inhibition, % at 2.79 µM. 370,000 compounds, 1.3% hits;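 active = inhibition above about 21% made by adding two undisclosed values, limit read from the data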
Large screens that a line does not name were inactive.

CC1CCC(NC(=O)CCS(=O)(=O)c2ccc3c(c2)NC(=O)C(C)S3)CC1 (stereo not drawn)	none
CCCCN(CC)CCCNC(=O)c1cn(C)c2ccc(S(=O)(=O)N(C)C3CCCCC3)cc2c1=O	none
S=c1[nH]nc(COc2ccccc2)n1/N=C/c1ccc(Cl)cc1	none
CC(=O)C1=C(c2ccccc2)N(C(C)=O)n2c(C)nnc2S1	PRMT1 inh 73
O=C(Nc1ccc(N2CCN(C(=O)c3ccco3)CC2)cc1)c1ccc(Br)cc1	UHRF1 binding 70.4
COc1ccc(C(C(=O)NC2CCCC2)N(C(=O)c2ccco2)c2ccc(OC)c(OC)c2)cc1 (stereo not drawn)	none
CN(C)c1ccc(N=Cc2ccco2)cc1	PfG6PD inh 60 (no result: MBD2 inh, UHRF1 binding, PRMT1 inh)
COc1ccc(C(=O)C2(C(=O)NCc3ccccc3)CC(c3ccccc3C(F)(F)F)=NO2)cc1 (stereo not drawn)	none (no result: PfM18AAP inh, PfG6PD inh)
COc1ccc(/C=N/OCC(=O)N=Nc2c(O)[nH]c3ccc(Br)cc23)cc1	UHRF1 binding 21.4
Cc1cccc(CS(=O)(=O)c2ncc(Cl)c(C(=O)NCc3ccc4c(c3)OCO4)n2)c1	PRMT1 inh 22
OCC[C@@H]1C[C@H](O)[C@@H](O)[C@@]2(OCc3cc(C(F)(F)F)ccc32)O1	UHRF1 binding 21.5 (no result: PfM18AAP inh)
Clc1ccc2nc(-c3ccccc3)c(Cc3ccccc3)n2c1	none (no result: PfM18AAP inh)
CS(=O)(=O)N(CC(=O)Nc1ccc(S(=O)(=O)N2CCCC2)cc1)c1cccc(F)c1	UHRF1 binding 28
COC(=O)[C@]12C[C@H](CC(=O)NCC3CCCCC3)C(=O)N(CCC3=CCCCC3)C1=C[C@H](C1CCCC1)O[C@@H]2C	none (no result: PfM18AAP inh, PfG6PD inh)
O=C(COc1cccnc1[N+](=O)[O-])NC1CCS(=O)(=O)C1 (stereo not drawn)	UHRF1 binding 26.5
Cc1ccc2cc(C)c(Sc3nnnn3-c3ccccc3)nc2c1	none
c1ccc(CNc2c3ccccc3nc3ccccc23)cc1	none
CC(C)Cn1c(=O)cc(N2CCN(c3cccc(C(F)(F)F)c3)CC2)[nH]c1=O	none (no result: PfM18AAP inh, PfG6PD inh)
Cc1c(C(=O)Nc2ccc(S(=O)(=O)NCC3CCCO3)cc2)cccc1[N+](=O)[O-] (stereo not drawn)	UHRF1 binding 20.9
CC(C)CCn1c(SCC(=O)Nc2ccccc2C(F)(F)F)nc2nccnc2c1=O	UHRF1 binding 22
O=C(CSc1nc2ccccc2c(=O)n1-c1ccccc1)N1CCc2ccccc2C1	UHRF1 binding 28.0
Cc1ccc(/C=N/Nc2ccc3c(C(F)(F)F)cc(C(F)(F)F)nc3n2)cc1	none (no result: MBD2 inh, UHRF1 binding, PRMT1 inh)
C=CCNc1cccc2c1S(=O)(=O)N[C@@H](C)CO2	none (no result: PfM18AAP inh, PfG6PD inh)
COc1cc(/C=N/NC(=O)NC2CCCCC2)ccc1O	none
OC(C#CCN1CCCC1)(c1ccccc1)c1cccnc1 (stereo not drawn)	UHRF1 binding 21
O=C(Nc1ccccc1)c1ccccc1NC(=O)c1ccccc1C(=O)O	UHRF1 binding 27.7 (no result: PfM18AAP inh)
CCOCCCNS(=O)(=O)c1ccc(NC(=O)C2CC(=O)N(c3ccc(C)cc3)C2)cc1 (stereo not drawn)	none
CC(C)c1ccc(O)c(NC(=O)c2ncn[nH]2)c1	PfM18AAP inh 29
O=C1[C@@H]2Cc3c([nH]c4ccccc34)C(c3cccc(Br)c3)N2C(=O)CN1C1CCN(Cc2ccccc2)CC1 (stereo partly drawn)	none
Cc1ccc(NC(=O)c2cc3ccccc3cc2O)cc1	none
CCN(CC)CCCNC(=O)c1cn(C)c2ccc(S(=O)(=O)N(C)C)cc2c1=O	UHRF1 binding 27
O=C(COc1ccccc1C(=O)O)Nc1cccc2ccccc12	none (no result: PfM18AAP inh)
COc1ccc(S(=O)(=O)N2N=C(c3cccc(NS(C)(=O)=O)c3)CC2c2ccco2)cc1 (stereo not drawn)	PRMT1 inh 23.5
O=C(Nc1cccnc1)C1Cc2c(-c3ccc4c(c3)OCO4)ccnc2O1 (stereo not drawn)	none (no result: PfM18AAP inh, PfG6PD inh)
CC(=O)c1ccc(OCc2cc([N+](=O)[O-])cc3c2OCOC3)cc1	UHRF1 binding 23
COC(=O)c1ccccc1NC(=O)C(=O)NCc1ccncc1	UHRF1 binding 42.0
CCCCC1=CC2=CC(=O)C(C)(OC(=O)CC)C(=O)C2=CN1Cc1ccc(OC)cc1 (stereo not drawn)	none (no result: PfM18AAP inh)
Cc1cccc(OCCOCCSc2ncccn2)c1	none
Cc1ccc(S(=O)(=O)NC(C)C(c2cccs2)N2CCOCC2)cc1 (stereo not drawn)	UHRF1 binding 38.9
Cc1c(Nc2nc3ccccc3nc2N2CCN(c3ccccc3)CC2)c(=O)n(-c2ccccc2)n1C	none
O=[N+]([O-])c1ccc(Cn2ccc3ccc(-c4ccc5ccn(Cc6ccccc6)c5c4)cc32)cc1	none (no result: PfM18AAP inh, PfG6PD inh)
